About 83,000 compounds went through this panel and 20% of them were active in at least one assay; those are over-represented in the sample as a whole.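 Activity criterion: percent growth below 10, measured after cells in 96-well plates were exposed to a single compound concentration for 48 hours.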 Active and inactive are the calls of the source.
What was measured:
Assay in all cases: NCI-60 one-dose screen, 48 h (100 = growth as untreated, 0 = no growth, -100 = all killed)
Conditions in all cases: 10 µM unless noted
[1] = test system: RPMI-8226 leukemia
[2] = test system: OVCAR-8 ovarian
[3] = test system: OVCAR-5 ovarian
[4] = test system: OVCAR-4 ovarian
[5] = test system: SK-OV-3 ovarian
[6] = test system: OVCAR-3 ovarian
[7] = test system: HS 578T breast
[8] = test system: NCI/ADR-RES ovarian
[9] = test system: IGROV1 ovarian

Measured: growth

COc1ccc2c(c1)nnn1c3ncccc3c(N=O)c21
active: [1] -56.2% | [2] -30.3% | [3] -0.558% | [4] 9.93% | [5] 9.38% | [6] -91.3% | [7] -29.7% | [8] -8.17%

O=C(/C=C/c1ccco1)c1cccc(Nc2nc(Nc3ccccc3)nc(Nc3ccccc3)n2)c1
inactive: [1] 38.8% | [3] 83.6% | [4] 62.1% | [5] 90.5% | [6] 61.8% | [7] 92% | [8] 75.5%

Cc1cc(NCCN(C(C)C)C(C)C)nc(/N=C(\N)Nc2ccc(Cl)c(C(F)(F)F)c2)n1
active: [1] -65.7% | [2] -79.2% | [3] -55.5% | [4] -68.2% | [5] -82% | [6] -73.6% | [7] -48.5% | [8] -41.1%

C[C@@H]1CC2C3C[C@H](F)C4=CC(=O)C=C[C@]4(C)[C@@]3(F)[C@@H](O)C[C@]2(C)[C@@]1(O)C(=O)CO (stereo partly drawn)
inactive: [1] 64.8% | [2] 82.1% | [4] 113% | [5] 65.6% | [9] 99.8% | [6] 113% | [7] 112% | [8] 83.1%

C=C1C(=O)O[C@H]2[C@H]1CC/C(COC(=O)c1cc(OC)c(OC)c(OC)c1)=C\CC[C@@]1(C)O[C@@H]21
active: [1] -36.2% | [9] -8.27% | [6] -69.8%
inactive: [4] 20.1% | [5] 97.6% | [7] 32.9% | [8] 10.9%

c1ccc([Se]CCCN2CCN(CCC[Se]c3ccccc3)CC2)cc1
inactive: [3] 121% | [4] 101% | [5] 113% | [9] 103% | [6] 116% | [7] 110% | [8] 101%

Clc1ccc2c(c1)nnn1c3ncccc3c(Br)c21
inactive: [1] 83.2% | [2] 71.9% | [3] 101% | [4] 77.1% | [5] 51.3% | [6] 70.8% | [7] 16.7% | [8] 85.8%

Nc1nc2ccc(CNc3ccc(C(=O)NC(CC(=O)O)C(=O)O)cc3)cc2c(=O)[nH]1 (stereo not drawn)
inactive: [1] 44.3% | [2] 13.1% | [3] 52.2% | [4] 65.6% | [5] 76.8% | [6] 58.2% | [8] 33%

CN(C)C(=O)Nc1nc2cc(Cl)c(Cl)cc2[nH]1
inactive: [2] 13.6% | [3] 40.3% | [4] 33.9% | [5] 20.1% | [7] 50.8%
active: [1] -15.7% | [6] -49.9% | [8] 3.19%

O=C(NCCNc1nccc(-c2c(-c3cccc(O)c3)nc3sccn23)n1)c1cccc(C(F)(F)F)c1
inactive: [1] 44.2% | [4] 117% | [5] 84.2% | [9] 62.1% | [6] 89.8% | [8] 98.3%

O=C(O)c1cccc2oc(-c3ccccc3O)nc12
inactive: [1] 50.4% | [3] 74.7% | [4] 20.8% | [5] 58.4% | [9] 60.5% | [6] 15.5% | [7] 80.4% | [8] 19.8%

Cn1cnc([N+](=O)[O-])c1N1c2ccncc2Sc2ccncc21
inactive: [1] 85.8% | [2] 83.4% | [3] 99.7% | [4] 179% | [5] 92.2% | [6] 92.7% | [7] 98.2% | [8] 97.1%

COc1ccc(/C=C2\CS(=O)(=O)C/C(=C\c3ccc(OC)cc3)C2=O)cc1
inactive: [4] 12.3% | [5] 25.4% | [7] 48% | [8] 10.5%
active: [1] -41.2% | [2] -44.8% | [3] -20.2% | [6] -66.2%

CC(=O)N1N=C2N(Cc3ccccc3)C(=O)c3c(sc4c3CCCC4)N2C1c1cn(-c2ccccc2)nc1-c1ccc(Cl)cc1 (stereo not drawn)
inactive: [1] 87.9% | [2] 100% | [3] 101% | [4] 115% | [5] 88% | [6] 101% | [7] 93% | [8] 100%

Clc1ccc(CN2COc3c(ccc4cccnc34)C2)cc1Cl
inactive: [4] 11.6% | [5] 13.4% | [7] 55.4%
active: [1] -19.3% | [2] -24% | [3] 5.97% | [8] -19%

CC(C)(C)NC(C1=CC(C)(C)c2ccccc2C1=O)c1ccccc1 (stereo not drawn)
active: [1] -44.9% | [2] -47.9% | [3] -75% | [4] -52.9% | [8] -43.3%
inactive: [5] 29.2% | [7] 46.4%

CC(C)(C)NCC(O)COc1c(Br)c(Br)c(Br)c2c1OC(C)(C)C2 (stereo not drawn)
active: [1] -72.8% | [3] -73.2% | [9] -84.2% | [7] -64.8% | [8] -15.9%
inactive: [4] 15.3% | [5] 92.1%

CC1(C)N=C(N)N=C(N)N1c1ccc(OCC(=O)Nc2ccccc2)c(Cl)c1
inactive: [1] 34.5% | [3] 49% | [4] 46.1% | [5] 57.3% | [6] 56.7% | [7] 97.7% | [8] 102%

Cn1c(I)c(C#C[Si](C)(C)C)c(=O)[nH]c1=O
inactive: [1] 46.5% | [3] 77.7% | [5] 110% | [7] 10.6% | [8] 83.3%
active: [2] -11.7% | [4] -65% | [6] -54.1%

O=C(COc1ccc(Cl)cc1)N1CCN(Cc2ccc3c(c2)OCO3)CC1
inactive: [1] 88.7% | [2] 91.8% | [4] 94.5% | [5] 93.5% | [9] 106% | [6] 99.2% | [7] 92.8% | [8] 92.6%

COc1ccc2c(c1)nnc1c3cccnc3[nH]c21
inactive: [3] 36.1% | [4] 14.8% | [5] 19% | [8] 13.8%
active: [1] -41.9% | [2] 3.13% | [6] -51.1% | [7] -24.5%

CC1(C)N=C(N)N=C(N)N1c1cccc(CCCCc2ccccc2)c1
active: [1] -50% | [2] 0.546% | [4] 7.12% | [6] -16.8%
inactive: [3] 38.5% | [5] 30.3% | [7] 66.5% | [8] 90.3%

Cc1cccc(NC(=O)CCc2ccc(N3C(N)=NC(N)=NC3(C)C)cc2)c1
inactive: [1] 32% | [2] 47.7% | [3] 46.7% | [4] 51.7% | [5] 60.3% | [6] 65.6% | [7] 91.4% | [8] 95.6%

CCCN1C(=O)CSC1=Nc1ccc2cc3ccc(N=C4SCC(=O)N4CCC)cc3nc2c1
active: [1] 1.65%
inactive: [3] 89.2% | [4] 15.3% | [5] 74.5% | [6] 51% | [7] 31.6% | [8] 24.5%

CC1(C)N=C(N)N=C(N)N1c1ccc(F)c(C(F)(F)F)c1
inactive: [1] 50.4% | [3] 41.8% | [4] 55.3% | [5] 60.5% | [6] 53.9% | [7] 99.3% | [8] 91.9%
active: [2] 8.44%

CCC1CN2C(=N1)c1ccccc1-c1cc(Cl)ccc12 (stereo not drawn)
inactive: [3] 35.6% | [4] 26.6% | [5] 29.6% | [6] 20.4% | [7] 89.1% | [8] 21.3%
active: [1] -9.43% | [2] -5.17%

Cc1cccc(NCS(=O)(=O)O)c1
inactive: [1] 102% | [2] 88.6% | [4] 109% | [5] 97.4% | [9] 102% | [6] 116% | [7] 104% | [8] 105%

O=C1CN(CCN2CC(=O)NC(=O)C2)CC(=O)N1
inactive: [1] 88.1% | [2] 103% | [3] 93.2% | [4] 96.1% | [5] 102% | [6] 113% | [7] 102% | [8] 99.9%

CCC(C)Nc1ccc(N)cc1 (stereo not drawn)
inactive: [3] 74% | [5] 38.5% | [7] 78.9% | [8] 70.6%
active: [1] -25.4% | [4] -4.82% | [6] -42.9%

O=C(Nc1ccccc1F)Nc1ccccc1Cl
inactive: [1] 78.8% | [2] 101% | [3] 102% | [4] 73% | [5] 104% | [6] 102% | [7] 103% | [8] 88.9%
